{
  "source": "PubChem BioAssay (EPA / NIEHS)",
  "note": "Activity calls are given as the source filed them. The calls were made as follows: active = hit-call score of the fitted dose curve at least 0.9, where 1 is the maximum; inactive = score below 0.9.",
  "data": [
    {"read-out": "Interferon-gamma inducible Protein 10 (IP10), CXCL10 (gene 3627)", "test": "BSK_KF3CT_IP10: BioMAP Diversity Plus: KF3CT Assay for Interferon-gamma inducible Protein 10 (IP10) Biomarker Activity (AID 2283068)", "conditions": "primary human keratinocytes with fibroblasts; actives raise or lower the signal", "how_it_was_run": "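Signal is secreted/surface IP-10 by ELISA in a human primary skin co-culture of keratinocytes and foreskin fibroblasts, taken 24 h post-dosing; DMSO served as negative control.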", "values": [
      {"smiles": "CCO[Si](CCCNC(N)=O)(OCC)OCC", "outcome": "inactive"},
      {"smiles": "CCCCCCCCOc1ccc(C(=O)c2ccccc2)c(O)c1", "outcome": "inactive"},
      {"smiles": "COc1cc(C(=O)NC2CCN(C)CC2)ccc1Nc1ncc2c(n1)N(C1CCCC1)CC(F)(F)C(=O)N2C", "AC50": "32.3 µM (active)"},
      {"smiles": "c1ccc2ccccc2c1", "outcome": "inactive"},
      {"smiles": "O=CCCCC=O", "AC50": "33 µM (active)"},
      {"smiles": "Cc1ncc(CO)c(CO)c1O", "outcome": "inactive"},
      {"smiles": "CCCCCCCC[Si](OCC)(OCC)OCC", "AC50": "37.5 µM (active)"},
      {"smiles": "CC(O)CC(C)(C)O", "note": "(stereo not drawn)", "outcome": "inactive"},
      {"smiles": "Clc1ccccc1C(c1ccccc1)(c1ccccc1)n1ccnc1", "AC50": "8.61 µM (active)"},
      {"smiles": "COc1cccc([C@H](O)C2CCN(CCc3ccc(F)cc3)CC2)c1OC", "outcome": "inactive"},
      {"smiles": "CCCCCCCCCCCC[N+](C)(C)C", "AC50": "36 µM (active)"},
      {"smiles": "Clc1cc(Cl)c2c(c1)N=C1CCCCCN1C2", "outcome": "inactive"},
      {"smiles": "CO[C@H]1/C=C/O[C@@]2(C)Oc3c(C)c(O)c4c(O)c(c(/C=N/N5CCN(C)CC5)c(O)c4c3C2=O)NC(=O)/C(C)=C\\C=C\\[C@H](C)[C@H](O)[C@@H](C)[C@@H](O)[C@@H](C)[C@H](OC(C)=O)[C@@H]1C", "outcome": "inactive"},
      {"smiles": "Oc1ccc2ccccc2c1", "outcome": "inactive"},
      {"smiles": "CN(C)C(=O)C1(N2CCCCC2)CCN(CC[C@@]2(c3ccc(Cl)c(Cl)c3)CN(C(=O)c3ccccc3)CCO2)CC1", "AC50": "31.3 µM (active)"},
      {"smiles": "CCN(CC)C(=O)c1cc(S(=O)(=O)Cc2ccccc2)c(N2CCC(c3ccccc3)CC2)cc1N(CC)CCN(C)C", "outcome": "inactive"},
      {"smiles": "OC12N=C(c3ccccc3)SC1Cc1cc(Cl)ccc12", "note": "(stereo not drawn)", "outcome": "inactive"},
      {"smiles": "Cc1c2ccccc2c(C)c2c1ccc1ccccc12", "outcome": "inactive"},
      {"smiles": "Cc1cc(F)ccc1-c1cc(N2CC[C@@H](O)[C@H]2CO)ncc1N(C)C(=O)C(C)(C)c1cc(C(F)(F)F)cc(C(F)(F)F)c1", "AC50": "13.2 µM (active)"},
      {"smiles": "Cc1cc2c(cc1C(F)(F)F)N(C(=O)Nc1ccc(Oc3cccnc3C)nc1)CC2", "AC50": "29.9 µM (active)"},
      {"smiles": "CCCCCCCCOC(=O)c1cc(O)c(O)c(O)c1", "AC50": "12.3 µM (active)"},
      {"smiles": "O=c1c(-c2ccc(O)cc2)coc2cc(O)cc(O)c12", "outcome": "inactive"},
      {"smiles": "O=C1CCC(C2CCCCC2)CC1", "AC50": "31.5 µM (active)"},
      {"smiles": "Oc1ccccc1", "outcome": "inactive"},
      {"smiles": "CC1(C)NC(=O)N(c2ccc([N+](=O)[O-])c(C(F)(F)F)c2)C1=O", "outcome": "inactive"},
      {"smiles": "CN(C)c1ccc(C(=C2C=CC(=[N+](C)C)C=C2)c2ccc(N(C)C)cc2)cc1", "AC50": "8.28 µM (active)"},
      {"smiles": "CC[C@@H]1C[C@H](N(Cc2cc(C(F)(F)F)cc(C(F)(F)F)c2)C(C)=O)c2cc(C(F)(F)F)ccc2N1C(=O)OC(C)C", "outcome": "inactive"},
      {"smiles": "CN(C[C@@H](CC[N+]12CCC(C3CCCCC3)(CC1)CC2)c1ccc(Cl)c(Cl)c1)C(=O)c1cc(C(F)(F)F)cc(C(F)(F)F)c1", "AC50": "7.78 µM (active)"},
      {"smiles": "CC/C(=C(/CC)c1ccc(O)cc1)c1ccc(O)cc1", "AC50": "17.7 µM (active)"},
      {"smiles": "Cc1cn([C@H]2C[C@H](N=[N+]=[N-])[C@@H](CO)O2)c(=O)[nH]c1=O", "outcome": "inactive"},
      {"smiles": "CCCCCCCCCCCCO", "AC50": "37.7 µM (active)"},
      {"smiles": "O=C=NCCCCCCN=C=O", "outcome": "inactive"},
      {"smiles": "CN1C(=O)CC[C@H]1c1cccnc1", "outcome": "inactive"},
      {"smiles": "O=C1O[C@H]([C@@H](O)CO)C(O)=C1O", "outcome": "inactive"},
      {"smiles": "CCN(Cc1cccc(S(=O)(=O)O)c1)c1ccc(C(=C2C=CC(=[N+](CC)Cc3cccc(S(=O)(=O)O)c3)C=C2)c2ccccc2S(=O)(=O)[O-])cc1", "outcome": "inactive"},
      {"smiles": "CN1C(=O)N(c2ccccc2Br)Cc2cnc(Nc3ccc4c(c3)OCC(CO)O4)nc21", "note": "(stereo not drawn)", "AC50": "21.6 µM (active)"},
      {"smiles": "CCN(Cc1cccnc1)C(=O)c1cccc(Cl)c1[C@]1(C)C(=O)N(Cc2ccc(OC)cc2OC)c2ccc(Cl)cc21", "AC50": "22.3 µM (active)"},
      {"smiles": "CCCC(=O)OCCC(C)C", "outcome": "inactive"}
    ]}
  ]
}
